# Screens (PubChem BioAssay)
# Pol kappa inh-1: DNA polymerase kappa (human) inhibition; Q9UBT6; purified Pol kappa, fluorescent DNA synthesis assay, 10 min; Potency, µM (highest dose often 107 µM), without a hit: at the top dose activity, negative = inhibition, usual class: inhibitors; hit rate 0.53% among 400,000; AID 588579; further: potency means the concentration at half of the fitted maximal effect; on the % scale 0 is the no-effect control and ±100 the full control effect
#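 10 nM Pol kappa was preincubated with compounds for 15 min at room temperature. Reaction started with 50 nM (final) substrate. Fluorescence read kinetically at 0 and 10 min.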
# POLI inh: inhibitors of human DNA polymerase iota; Potency, µM (doses to about 115 µM), without a hit: at the highest dose activity, negative = inhibition, hits mostly inhibitors; Pol iota fluorescent replication assay, 10 min; hit rate 1% among 390,000; AID 588590; further: potency means the concentration at half of the fitted maximal effect
# Target sequence (Q9UNA4 whole entry, looked up): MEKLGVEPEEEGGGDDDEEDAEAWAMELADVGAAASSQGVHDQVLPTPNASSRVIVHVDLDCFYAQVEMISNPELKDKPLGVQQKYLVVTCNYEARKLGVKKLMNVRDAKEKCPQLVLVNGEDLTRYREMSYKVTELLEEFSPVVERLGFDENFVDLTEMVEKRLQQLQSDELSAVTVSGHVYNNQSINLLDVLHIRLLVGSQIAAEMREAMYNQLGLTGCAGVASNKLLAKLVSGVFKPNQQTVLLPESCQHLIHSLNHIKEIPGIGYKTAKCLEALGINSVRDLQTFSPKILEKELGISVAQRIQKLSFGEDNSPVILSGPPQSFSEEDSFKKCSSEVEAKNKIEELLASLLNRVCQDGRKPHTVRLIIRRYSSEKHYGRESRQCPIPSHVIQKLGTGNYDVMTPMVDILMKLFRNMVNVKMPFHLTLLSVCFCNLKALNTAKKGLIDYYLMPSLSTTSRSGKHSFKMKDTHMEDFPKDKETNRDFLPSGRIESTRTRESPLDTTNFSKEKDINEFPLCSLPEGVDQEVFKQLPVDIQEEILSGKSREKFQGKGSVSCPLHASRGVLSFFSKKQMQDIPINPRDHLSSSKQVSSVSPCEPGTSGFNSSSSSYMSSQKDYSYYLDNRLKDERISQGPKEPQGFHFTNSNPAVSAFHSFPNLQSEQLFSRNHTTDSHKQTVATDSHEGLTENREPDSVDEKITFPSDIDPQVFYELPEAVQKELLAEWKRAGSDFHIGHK
#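 Fluorescent replication assay read twice, at 0 min and 10 min after adding 50 nM (final) substrate. Enzyme (10 nM) and compounds were first incubated 15 min at room temperature; enzyme-free buffer wells were negative controls.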
# TDP1 block: blocks human tyrosyl-DNA phosphodiesterase 1 | recombinant TDP1, AlphaScreen DNA substrate cleavage | Potency, µM (doses to about 130 µM), without a hit: at the top dose activity change, negative = inhibition, usual class: inhibitors | AID 485290 | hit rate 0.28% among 350,000; further: potency means the concentration at half of the fitted maximal effect; on the % scale 0 is the no-effect control and ±100 the full control effect; nearly all actives have a fitted effect of over 40% in size
#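 Recombinant E. coli-expressed Tdp1 (1 nM) preincubated with compound 15 min at RT, then 5'-biotin/3'-phosphotyrosine-FITC DNA substrate (15 nM) added for 5 min. AlphaScreen beads (10 ug/ml) added, 10 min RT; tyrosine-FITC cleavage read as signal loss.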
# Pol beta inh: DNA polymerase beta (human) inhibition. Potency, µM (top dose mostly 114 µM), inactives show at the top dose activity change, negative = inhibition, usual class: inhibitors. P06746. Pol beta primer extension/strand displacement, fluorescence kinetic. hit rate 1.3% among 340,000. AID 485314; further: potency means the concentration at half of the fitted maximal effect; on the % scale 0 is the no-effect control and ±100 the full control effect
#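 Homogeneous kinetic assay of primer extension and strand displacement by 10 nM Pol beta, preincubated 15 min at room temperature with compound before 50 nM substrate (final) was added. Read at 0 and 10 min; four-parameter Hill fit.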
# Pol eta inh-1: inhibitors of human DNA polymerase eta; hit rate 1.2% among 390,000; Potency, µM (highest dose often 114 µM), for the others: at the highest dose activity change, negative = inhibition, most hits filed as inhibitors; recombinant Pol eta, fluorescent DNA replication assay; further: potency means the concentration at half of the fitted maximal effect; on the % scale 0 is the no-effect control and ±100 the full control effect
#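 Pol eta (10 nM) was preincubated with compounds for 15 min at room temperature, after which fluorescent replication substrate (50 nM final) was added to start the reaction. Fluorescence was read kinetically at 0 and 10 min.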
# GALK inh confirm: confirmation of human galactokinase (GALK) inhibitors | hit rate 70% among 150 | shares compounds with Pol eta inh-1 | Potency, µM (titrated, usually from 115 µM), for inactives: at the top dose activity, negative = inhibition, actives largely listed as inhibitors | purified GALK, Kinase-Glo ATP depletion luminescence
# Redox cycling: generates H2O2 by redox cycling, flagging GALK artifacts. shares compounds with Pol eta inh-1. Phenol red-HRP H2O2 redox cycling, absorbance 600 nm. Potency, µM (doses to about 115 µM), without a hit: at the top dose activity change, negative = H2O2 signal, most hits filed as inhibitors. hit rate 40% among 150
# HEK293 tox: HEK-293 cytotoxicity, GALK inhibitor secondary; shares compounds with Pol eta inh-1; HEK-293 viability, ATP luminescence (CellTiter-Glo), 24/48 h; Potency, µM (doses to about 46.1 µM), for the others: top-dose activity change, negative = cytotoxicity, actives largely listed as inhibitors; hit rate 10% among 170; AID 2547; further: potency means the concentration at half of the fitted maximal effect; on the % scale 0 is the no-effect control and ±100 the full control effect
# Pol kappa inh-2: Pol kappa (human) inhibition, cherry-pick confirmation | shares compounds with Pol eta inh-1 | purified Pol-kappa, fluorescent strand-displacement substrate | Potency, µM, hits mostly inhibitors | hit rate 76% among 920 | AID 720501; further: potency means the concentration at half of the fitted maximal effect
# Pol eta inh-2: Pol eta (human) inhibition, cherry-pick confirmation | shares compounds with Pol eta inh-1 | AID 720502 | hit rate 64% among 2,600 | Potency, µM, usual class: inhibitors | Pol eta primer extension, TAMRA/BHQ fluorescence, 10 min; further: potency means the concentration at half of the fitted maximal effect
# An asterisk follows results filed as active; ? = inconclusive; . = not tested or not shown; [ ] = dose if it differs, or a comment. The list is not random: actives were taken first. Their share in the collection is about 2.4%. The call rests on the fitted dose curve; in most records, active means well fitted curve in the direction sought with a large enough effect; inconclusive means small, poorly fitted or top-dose-only effect, or another doubt; inactive means no such curve, though single readings can be large; an effect the other way counts as inactive or inconclusive.
SMILES,Pol kappa inh-1,POLI inh,TDP1 block,Pol beta inh,Pol eta inh-1,Pol eta inh-2,others
COc1ccccc1N1CCN(S(=O)(=O)c2ccc(-n3cnnn3)c(C)c2)CC1,-5.3%,5.5%,2.7%,-18.6%,-20.4%,.,
COc1ccc(-c2csc(NC(=O)CS(=O)(=O)c3ccccc3)n2)cc1OC,.,.,.,.,-25.0%,.,
O=Cc1ccc(N2CCOCC2)cc1,-2.1%,33.1%,.,.,.,.,
Cc1ccc(S(=O)(=O)N2CCC(n3c(C)nc4cccnc43)CC2)c(C)c1,-19.9%,?,7.9%,-26.9%,-16.9%,.,
Cn1ccnc1C(O)c1ccccc1 (stereo not drawn),5.0%,-4.6%,2.6%,-0.3%,-8.1%,.,
O=c1[nH]c2cc(Cl)c(O)cc2o1,12.0%[60.1 µM],.,-0.3%,.,.,.,
Cn1c2cc(S(C)(=O)=O)sc2c2cnn(Cc3ccccc3F)c(=O)c21,.,.,1.2%,.,.,.,
CC(=O)N1CCc2c(sc(NC(=O)C3COc4ccccc4O3)c2C(N)=O)C1 (stereo not drawn),-12.3%,23.4%,4.0%,19.3%,22.4µM*,47.8*,
O=C(COC(=O)c1cncc(Br)c1)Nc1nnc(-c2ccccc2)o1,?,?,.,.,39.8µM*,60.1*,
Cc1ccc2c(CC(=O)OCC(=O)N(CC(C)C)c3c(N)n(Cc4ccccc4)c(=O)[nH]c3=O)coc2c1,?,25.1µM*,0.5%,.,20µM*,37.9*,
O=C(O)c1cccc(COc2ccc3c(c2)CCC3)c1,?,?,1.4%,22.4µM*,39.8µM*,47.8*,
CC(C)(C)c1ccc2c(c1)OC(C(=O)N/N=C\c1ccc(-c3cccc(C(=O)O)c3)o1)CO2 (stereo not drawn),?,?,.,-36.6%,11.2µM*,16.9*,
COc1cccc(/C=C(\C#N)c2nc3ccc(C)cc3[nH]2)c1,-5.5%,-6.1%,?,?,89.1µM*,.,Pol kappa inh-2=?
COCCNC(=O)C(=O)NCC(c1cccnc1)N1CCN(c2ccccc2)CC1 (stereo not drawn),-1.5%,16.6%,3.9%,0.6%,1.8%,.,
CC1CCCCN1c1nnc(NC(=O)Nc2ccccc2F)s1 (stereo not drawn),0.7%,24.4%,11.4%,-19.0%,-13.0%,.,
Cc1nn(Cc2noc(C(=O)NCC3CCCO3)n2)c(C)c1Br (stereo not drawn),9.6%,17.7%,0.0%,8.4%,-20.2%,.,GALK inh confirm=-7.7%;Redox cycling=4.2%;HEK293 tox=-5.3%
CSc1ccc(-c2nc3cccc(C)n3c2Nc2ccc3c(c2)OCO3)cc1,-11.5%,-19.3%,11.6%,26.8%,-10.8%,.,
Cc1cc(C)cc(OCc2cc(=O)n3c(-c4ccccc4)csc3n2)c1,?,?,1.3%,12.6µM*,?,?,Pol kappa inh-2=?
CCCCC1=CC2=CC(=O)C(C)(OC(=O)C3CCCC3)C(=O)C2=CO1 (stereo not drawn),79.4µM*,50.1µM*,3.7%,-28.6%,39.8µM*,?,
N#Cc1c(SCC(=O)Nc2nc3ccccc3s2)sc2c(O)cc(=O)[nH]c12,12.6µM*,6.31µM*,.,.,4.47µM*,30.1*,Pol kappa inh-2=18.9*
COc1cc(OC)c2c(c1C(CCN1CCN(c3ccccc3)CC1)c1ccc(N(C)C)cc1)OC(=O)CC2c1ccc(N(C)C)cc1 (stereo not drawn),14.1%,27.6%,25.6%,.,.,.,
O=C(CCc1nc2ccccc2c(=O)[nH]1)Nc1ccc(F)c([N+](=O)[O-])c1,-35.0%,49.0%,6.1%,?,?,67.5*,
Cc1nc(NS(=O)(=O)c2ccc(Cl)s2)c2c3c(sc2n1)CCCC3,-21.0%,0.0%,0.6%,-22.9%,-4.8%,.,GALK inh confirm=?;Redox cycling=3.2%;HEK293 tox=3.1%
O=C(Nc1nncs1)c1cc(-c2ccco2)nc2ccccc12,?,?,.,.,14.1µM*,75.7*,Pol kappa inh-2=?
Cc1ccc(-c2cc(-c3ccccc3)nc(N)c2C#N)o1,-11.6%,44.2%,.,8.6%,-16.4%,.,
SMILES,Pol kappa inh-1,POLI inh,TDP1 block,Pol beta inh,Pol eta inh-1,Pol eta inh-2,others
Cc1ccc(CNc2ncnc3ccc(-c4c(C)noc4C)cc23)cc1,.,.,9.7%,.,.,.,
CCOC(=O)Nc1sc2c(c1C#N)CCC(C)C2 (stereo not drawn),-6.1%,28.1%,5.8%,-0.6%,-22.6%,.,
CC1=C(C(=O)O)N2C(=O)C(NC(=O)c3nn(C)c(C)c3Cl)C2SC1 (stereo not drawn),-25.7%,?,-10.3%,8.8%,31.6µM*,47.8*,Pol kappa inh-2=42.3*
Cc1ncnc2nc[nH]c12,-11.4%,22.0%,.,.,.,.,
CCCCC1=CC2=C(c3ccco3)C(=O)C(C)(OC(=O)c3ccc(OC)cc3)C(=O)C2=CN1CCOC (stereo not drawn),-16.4%,6.5%,3.8%[12.3 µM],-27.2%,-7.0%,.,
COc1ccccc1/C=N/Nc1cc(C)nc2ccc(C)cc12,-7.4%,17.3%,.,0.7%,-21.0%,.,
O=C1CCCC2=C1C(c1ccc(Cl)cc1)N=C(Nc1nc3ccccc3o1)N2 (stereo not drawn),1.1%,-6.5%,0.9%,.,.,.,HEK293 tox=12.8%
CC(=O)c1ccc(S(=O)(=O)Nc2ccc(-c3ccc4nnc(C)n4n3)cc2)cc1,?,-85.9%,-5.0%,28.2µM*,20µM*,?,
CN(C)C1(CN=Cc2cc(Cl)cc([N+](=O)[O-])c2O)CCCCC1,?,?,15.6%,14.1µM*,?,?,
O=S1(=O)N=C(Oc2ccccc2F)c2ccccc21,.,.,2.8%,.,.,.,
